We go through three compounds from PubChem BioAssay (EPA / NIEHS).

Values joined by “and” are separate entries in the source; they are usually repeats but may differ in a detail not shown here. Identical values can stand only once. Active and inactive are the calls of the source. Rule for the calls: active = hit-call score of the fitted dose curve at least 0.9, where 1 is the maximum; inactive = score below 0.9.

Read-out in test [1]: C-C motif chemokine 2 (Homo sapiens) (UniProt P13500)
Kind of test: BSK_KF3CT_MCP1: BioMAP Diversity Plus: KF3CT Assay for Monocyte Chemoattractant Protein 1 (MCP1/CCL2) Biomarker Activity (AID 2283073). The note with it: primary human keratinocytes with fibroblasts; actives raise or lower the signal. A digest of the protocol: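 Biomarker MCP-1 is measured by ELISA in primary human keratinocytes co-cultured with foreskin fibroblasts, 24 h after chemical treatment; DMSO serves as the negative control and activity baseline.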

Read-out in test [2]: Matrix Metallopeptidase 9 (MMP9), MMP9 (gene 4318)
Kind of test: BSK_KF3CT_MMP9: BioMAP Diversity Plus: KF3CT Assay for Matrix Metallopeptidase 9 (MMP9) Biomarker Activity (AID 2283074).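 For AC50: MMP9 protein level quantified by ELISA in the co-culture.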 The note with it: primary human keratinocytes with fibroblasts; actives raise or lower the signal. A digest of the protocol: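 Human keratinocyte and foreskin fibroblast co-culture exposed to chemicals for 24 h; MMP9 biomarker measured by ELISA, bidirectional fitting relative to DMSO; cytotoxicity tracked by SRB total protein staining in parallel cultures.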

Read-out in test [3]: urokinase plasminogen activator (uPA), PLAU (gene 5328)
Put plainly: BSK_KF3CT_uPA: BioMAP Diversity Plus: KF3CT Assay for urokinase plasminogen activator (uPA) Biomarker Activity (AID 2283075). The following applies: primary human keratinocytes with fibroblasts; actives raise or lower the signal. A digest of the protocol:
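Primary human keratinocyte/foreskin fibroblast co-culture exposed to chemical; uPA measured by ELISA at 24 h. Bidirectional fit versus DMSO, with parallel SRB total-protein staining for cytotoxicity.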

Read-out in test [4]: CD40, CD40 (gene 958)
Kind of test: BSK_LPS_CD40: BioMAP Diversity Plus: LPS Assay for CD40 Biomarker Activity (AID 2283076). The following applies: primary human HUVEC with PBMC; actives raise or lower the signal. A digest of the protocol: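 Using a multiplexed primary human co-culture (umbilical vein endothelium plus PBMC), CD40 was read by ELISA 24 h after dosing, with cytotoxicity tracked by sulforhodamine B staining of parallel cultures and activity fitted bidirectionally versus DMSO.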

Read-out in test [5]: E-selectin (Homo sapiens) (UniProt P16581)
Kind of test: BSK_LPS_Eselectin: BioMAP Diversity Plus: LPS Assay for Eselectin Biomarker Activity (AID 2283077). The note with it: primary human HUVEC with PBMC; actives raise or lower the signal. A digest of the protocol: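 Dose chemical onto LPS-driven HUVEC/PBMC co-culture; after 24 h, run ELISA for E-selectin; fit up- and down-going responses relative to DMSO control.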

Read-out in test [6]: Interleukin-8 (IL8), CXCL8 (gene 3576)
Put plainly: BSK_LPS_IL8: BioMAP Diversity Plus: LPS Assay for Interleukin-8 (IL8) Biomarker Activity (AID 2283078). The following applies: primary human HUVEC with PBMC; actives raise or lower the signal. A digest of the protocol: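 In this LPS system, chemical-treated human umbilical vein endothelium/PBMC co-cultures were harvested at 24 h for IL-8 ELISA.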

A short description of test [7]: BSK_LPS_SRB: Viability Assessment in the BioMAP Diversity Plus: LPS Assay (AID 2283079).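 Note: total protein by sulforhodamine B absorbance as a cytotoxicity measure; measured one day after compound addition; fitted in both directions against DMSO so loss or gain of signal counts.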 The note with it: primary human HUVEC with PBMC. A digest of the protocol:
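Cytotoxicity endpoint in human endothelial–PBMC co-culture: 24 h exposure, then SRB (0.1%) staining, 560 nm read.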

Read-out in test [8]: Interleukin-1 alpha (IL1a), IL1A (gene 3552)
Put plainly: BSK_LPS_IL1a: BioMAP Diversity Plus: LPS Assay for Interleukin-1 alpha (IL1a) Biomarker Activity (AID 2283080). The following applies: primary human HUVEC with PBMC; actives raise or lower the signal. A digest of the protocol: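 Primary human HUVEC and PBMC co-culture stimulated with LPS is dosed and harvested at 24 h. Both increases and decreases in ELISA-measured IL-1a are scored relative to DMSO.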

Read-out in test [9]: Monocyte Chemoattractant Protein-1 (MCP1), CCL2 (gene 6347)
Put plainly: BSK_LPS_MCP1: BioMAP Diversity Plus: LPS Assay for Monocyte Chemoattractant Protein-1 (MCP1) Biomarker Activity (AID 2283081). The note with it: primary human HUVEC with PBMC; actives raise or lower the signal. A digest of the protocol: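 Values derive from bidirectional fitting against DMSO of ELISA-measured MCP-1 in a human primary endothelial and mononuclear cell co-culture, 24 h after chemical addition under LPS activation.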

Test [10] is described as follows: BSK_LPS_PGE2: BioMAP Diversity Plus: LPS Assay for Prostaglandin E2 (PGE2) Biomarker Activity (AID 2283082). The note with it: primary human HUVEC with PBMC; actives raise or lower the signal. A digest of the protocol:
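LPS-activated HUVEC/PBMC co-culture; cmpd dosed, 24 h; PGE2 by ELISA; bidirectional fit vs DMSO; SRB (0.1%, TCA-fixed, 560 nm) in parallel plates for overt cytotox.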

Read-out in test [11]: Macrophage colony-stimulating factor (MCSF), CSF1 (gene 1435)
Kind of test: BSK_LPS_MCSF: BioMAP Diversity Plus: LPS Assay for Macrophage colony-stimulating factor (MCSF) Biomarker Activity (AID 2283083). The note with it: primary human HUVEC with PBMC; actives raise or lower the signal. A digest of the protocol:
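Bidirectional fit versus DMSO of ELISA-measured M-CSF in co-cultured human umbilical vein endothelial cells and PBMC, sampled 24 h after dosing.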

Read-out in test [12]: Tumor necrosis factor (Homo sapiens) (UniProt P01375)
Put plainly: BSK_LPS_TNFa: BioMAP Diversity Plus: LPS Assay for Tumour Necrosis Factor alpha (TNFa) Biomarker Activity (AID 2283085). The note with it: primary human HUVEC with PBMC; actives raise or lower the signal. A digest of the protocol:
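Read-out is ELISA of TNFa in primary human endothelial cell–PBMC co-cultures at 24 h after compound. Activity in either direction was fitted against DMSO.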

Read-out in test [13]: Vascular cell adhesion molecule 1 (VCAM1), VCAM1 (gene 7412)
Put plainly: BSK_LPS_VCAM1: BioMAP Diversity Plus: LPS Assay for Vascular cell adhesion molecule 1 (VCAM1) Biomarker Activity (AID 2283086). The note with it: primary human HUVEC with PBMC; actives raise or lower the signal. A digest of the protocol: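 HUVEC + PBMC co-culture, LPS system; compound 24 h; VCAM-1 by ELISA; bidirectional fit vs DMSO control; parallel SRB (0.1%, TCA-fixed, 560 nm) for cytotoxicity.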

Read-out in test [14]: CD38, CD38 (gene 952)
Put plainly: BSK_SAg_CD38: BioMAP Diversity Plus: SAg Assay for CD38 Biomarker Activity (AID 2283087). The note with it: primary human HUVEC with PBMC; actives raise or lower the signal. A digest of the protocol: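 Human HUVEC plus PBMC co-culture stimulated with superantigen; CD38 measured by ELISA 24 h after chemical dosing. Fluorescence read-out, bidirectional fit against DMSO; cytotoxicity tracked in parallel by SRB and Alamar Blue.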

Read-out in test [15]: CD40, CD40 (gene 958)
Put plainly: BSK_SAg_CD40: BioMAP Diversity Plus: SAg Assay for CD40 Biomarker Activity (AID 2283088). The note with it: primary human HUVEC with PBMC; actives raise or lower the signal. A digest of the protocol: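 Endpoint derived by fitting increases or decreases versus DMSO controls. CD40 is detected by fluorescence ELISA in a human vascular co-culture of endothelium and PBMC at 24 h.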

Read-out in test [16]: CD69, CD69 (gene 969)
Put plainly: BSK_SAg_CD69: BioMAP Diversity Plus: SAg Assay for CD69 Biomarker Activity (AID 2283089). The following applies: primary human HUVEC with PBMC; actives raise or lower the signal. A digest of the protocol: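 Values derive from bidirectional fitting relative to DMSO vehicle. Cells: umbilical vein endothelium plus peripheral blood mononuclear cells, treated 24 h before fluorescent ELISA for CD69.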

Read-out in test [17]: Monocyte Chemoattractant Protein-1 (MCP1), CCL2 (gene 6347)
Put plainly: BSK_SAg_MCP1: BioMAP Diversity Plus: SAg Assay for Monocyte Chemoattractant Protein-1 (MCP1) Biomarker Activity (AID 2283090). The note with it: primary human HUVEC with PBMC; actives raise or lower the signal. A digest of the protocol: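 MCP-1 levels in the endothelial–PBMC SAg co-culture were quantified by ELISA at 24 h post-dosing; both increases and decreases versus DMSO scored. Cytotoxicity monitored by SRB total protein in parallel cultures.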

Read-out in test [18]: E-selectin (Homo sapiens) (UniProt P16581)
Put plainly: BSK_SAg_Eselectin: BioMAP Diversity Plus: SAg Assay for Eselectin Biomarker Activity (AID 2283091). The note with it: primary human HUVEC with PBMC; actives raise or lower the signal. A digest of the protocol:
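Endpoint values derive from bidirectional fitting relative to DMSO, using ELISA-measured E-selectin in a human vascular co-culture (umbilical vein endothelium plus PBMC) sampled 24 h after dosing.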

Read-out in test [19]: Monokine induced gamma interferon (MIG), CXCL9 (gene 4283)
Put plainly: BSK_SAg_MIG: BioMAP Diversity Plus: SAg Assay for Monokine induced gamma interferon (MIG) Biomarker Activity (AID 2283092). The following applies: primary human HUVEC with PBMC; actives raise or lower the signal. A digest of the protocol:
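Values reflect bidirectional fitting of ELISA-measured MIG against DMSO vehicle, taken 24 h after dosing of a co-culture of human umbilical vein endothelial cells and peripheral blood mononuclear cells.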

Chain of E-selectin (Homo sapiens) (P16581 whole entry, looked up): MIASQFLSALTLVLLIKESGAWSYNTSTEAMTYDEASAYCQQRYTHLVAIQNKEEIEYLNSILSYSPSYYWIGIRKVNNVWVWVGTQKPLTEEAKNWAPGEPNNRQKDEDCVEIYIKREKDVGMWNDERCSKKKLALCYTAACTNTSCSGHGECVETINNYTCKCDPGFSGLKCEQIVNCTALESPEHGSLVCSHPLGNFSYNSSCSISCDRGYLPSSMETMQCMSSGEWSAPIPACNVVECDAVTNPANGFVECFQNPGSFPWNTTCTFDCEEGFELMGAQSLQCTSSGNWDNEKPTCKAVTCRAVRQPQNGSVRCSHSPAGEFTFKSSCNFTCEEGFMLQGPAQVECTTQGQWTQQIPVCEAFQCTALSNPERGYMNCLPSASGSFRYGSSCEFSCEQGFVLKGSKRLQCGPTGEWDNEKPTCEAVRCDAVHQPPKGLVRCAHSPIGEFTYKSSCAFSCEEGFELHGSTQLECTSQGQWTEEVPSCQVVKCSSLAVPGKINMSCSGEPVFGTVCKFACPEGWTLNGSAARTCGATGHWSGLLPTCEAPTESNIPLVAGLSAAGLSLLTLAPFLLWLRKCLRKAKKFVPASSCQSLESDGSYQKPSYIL
Chain of Tumor necrosis factor (Homo sapiens) (P01375 whole entry, looked up): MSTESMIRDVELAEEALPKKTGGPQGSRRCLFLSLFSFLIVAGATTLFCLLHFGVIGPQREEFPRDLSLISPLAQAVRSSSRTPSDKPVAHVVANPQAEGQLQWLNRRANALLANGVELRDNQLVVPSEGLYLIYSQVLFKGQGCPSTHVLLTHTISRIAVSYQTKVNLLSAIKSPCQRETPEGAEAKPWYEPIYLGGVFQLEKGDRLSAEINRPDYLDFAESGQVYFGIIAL

For the compound `C=CC(=O)OCCC(F)(F)C(F)(F)C(F)(F)C(F)(F)C(F)(F)C(F)(F)C(F)(F)C(F)(F)F`, the outcome in [1], in [3], in test [4], in test [5], in [6] and in [7] was inactive. In addition, the outcome in [8], in [9], in test [10], in test [11], in test [12] and in test [13] was inactive. The result in test [14], in [15], in test [16], in test [17] and in test [18] was inactive. Moreover, the AC50 in test [2] was 12.6 µM (active) and 8.83 µM (active).

As to `O=C(NO)c1ccccc1`, the outcome in test [1], in test [2], in test [3], in test [4], in test [5] and in [6] was inactive. The result in test [7], in [8], in test [9], in test [10], in test [11] and in test [12] was inactive. In addition, the result in test [13], in test [14], in test [15], in test [16], in [17] and in test [18] was inactive.

With `CCCCC(CC)C(=O)OCCOCCOCCOCCOC(=O)C(CC)CCCC` (stereo not given), the outcome in test [1], in test [2], in [3], in test [4], in [5] and in test [6] was inactive. In addition, the outcome in test [7], in test [8], in test [9], in [10], in test [12] and in [13] was inactive. For the same compound, the result in [14], in [15], in [16], in test [17], in test [18] and in test [19] was inactive. The AC50 in test [11] was 20 µM (active).

Usually AC50 stands for the concentration at which the activity in the assay is half-maximal.
